Experimental findings from patent US20150152398, “Endoribonuclease and Methods of Use Thereof” (The Regents of the University of California, published 2015) are described below.

The target of the assay is T1, TtCas6A R129A (Thermus thermophilus HB8, R129A).
T1 chain: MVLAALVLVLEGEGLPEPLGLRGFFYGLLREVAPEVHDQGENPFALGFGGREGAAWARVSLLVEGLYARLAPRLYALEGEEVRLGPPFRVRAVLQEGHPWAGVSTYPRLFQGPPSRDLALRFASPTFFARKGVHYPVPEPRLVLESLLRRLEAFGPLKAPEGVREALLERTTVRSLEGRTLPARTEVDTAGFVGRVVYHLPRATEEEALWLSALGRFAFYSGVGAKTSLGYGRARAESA
In words: EMSA; Kd in FIG. 24D only. The following applies: chain copies: 2 inferred; label: 5'-32P (EMSA); hairpin; ssRNA. An excerpt: FIG. 22 illustrates that TtCas6A and TtCas6B both cleave repeats R1 and R3 and retain their cleaved products. (A) Sequences and predicted secondary structures of T. thermophilus CRISPR repeats. Sites of cleavage are indicated with blue arrows. TtCas6e (TTHB192) cleaves repeat R2, while TtCas6A (TTHA0078) and TtCas6B (TTHB231) both cleave repeats R1 and R3. (B) Cleavage product binding affinities of TtCas6A and TtCas6B enzymes. Maltose binding protein (MBP)-fused TtCas6A or TtCas6B were bound to in 5′-radiolabelled, vitro transcribed R1 and R3 RNAs. Bound and unbound fractions were resolved by electrophoresis on a native polyacrylamide gel and visualized by phosphorimaging. The data for these and all subsequent binding assays were fit with standard binding isotherms (solid line). Error bars on each data point denote standard error of the mean (SEM) from three independent experiments. (C) Experiments to confirm single turnover. RNA cleavage assays were carried out at indicated protein:RNA ratios. RNA cleavage was monitored using denaturing polyacrylamide gel electrophoresis. The data from these and all subsequent endoribonuclease activity assays were fit with single exponential curves to yield first-order rate constants. (Top to bottom: FIG. 22A, SEQ ID NOs: 1, 2, 55).
To test the importance of the stem sequence for substrate RNA recognition by TtCas6A, a series of EMSAs was performed using R1 repeat-derived RNAs that carried single base pair substitutions (C-G→A-U). All mutant RNAs contained the complete 5′ segment and additional two nucleotides downstream of the cleavage site. Compared to the wild-type RNA, substitution of any of the four C-G base pairs in the stem led to about five-fold decrease in affinity (FIG. 24C). This is consistent with the observation that the lower three C-G base pairs are specifically read out by Arg129. The binding defect observed upon mutation of the closing (uppermost) base pair could be due to loss of stability of the stem-loop structure, which is determined by the closing base-pair (Serra et al, 1993). To further investigate the protein determinants of RNA binding, we tested the TtCas6A mutants H37A and R129A and performed binding assays using substrates R1 and R3 (FIG. 24D).
In general terms: In EMSA bound probe runs differently from free probe, usually more slowly.
As to GUUGCAAACCUCGUUAGCCUCGUAGAGGAUUGAAAC, the binding signal is ~290 fold lower affinity than WT.

Turning to GUUGCAAGGGAUUGAGCCCCGUAAGGGGAUUGCGAC, the binding signal was ~260 fold lower affinity than WT.
